Among all 52,000 compounds or so, about 4,300 (8.3%) were called active. The sample holds actives, similar compounds and a random draw of the others, so the mix is not that of the screen. Values without a mark were called inactive. Rule as the data show it: active = survival mostly below about 52% (no sharp cut-off); inactive = mostly above about 56%.
The compounds below were run on DeltatarO mutant (assay: growth inhibition of S. aureus wild type versus tarO mutant, primary screen, teichoic acid synthesis inhibitors, RN4220, OD600 (AID 463173)). Conditions: OD600, 18 h, stronger effect = lower value, screened at 18.75 µg/mL (by protocol).

Which survival does the source give for `COC(=O)CSc1nnc(-c2ccccc2)n1C` here?
The survival was 97%.

How did the survival turn out when `COc1ccccc1N(CC(=O)NC1CCCCC1)C(=O)c1csnn1` was run?
Its survival is 96%.

`CCOC(=O)c1c(NC(=O)/C=C/c2ccc(OCC)cc2)sc(C)c1C` was tested. Which survival did it give?
The survival was 50%.

With `CCc1nn(CCCC(=O)NCc2ccc(OC(C)C)cc2)c(=O)c2cc3occc3n12` as the compound, how does the survival read?
The survival was 77%.

With `COc1ccc(OC)c(NC(=O)c2nc(SCc3ccc(F)cc3)ncc2Cl)c1` as the compound, how does the survival read?
Its survival is 77%.

With `O=C(Nc1ccc(F)cc1F)c1ccc(-n2cnnc2)cc1` as the compound, how does the survival read?
The survival was 73%.

For `COC(=O)c1ccc(Nc2nc(-c3ccccc3Cl)nc3ccccc23)cc1`, which survival is on record?
Its survival is 21% (active).

How did the survival turn out when `CCN1CCSc2ccc(C(=O)NCc3cccc(F)c3)cc21` was run?
Its survival is 61%.

Which survival does the source give for `O=S(=O)(NCc1csc(-c2ccccc2)n1)c1cccc(F)c1` here?
The survival was 79%.

With `CCCSc1ncc(Cl)c(C(=O)NCc2ccc(OC)cc2)n1` as the compound, how does the survival read?
Its survival is 52%.

`CCOc1ccc(CCNC(=O)c2ccc3c(c2)c(C)c(C)n3Cc2ccccc2)cc1OCC` was tested. Which survival did it give?
The survival was 83%.

For `COc1cc2c(cc1NC(=O)COc1ccc(Br)c(C)c1)oc1ccccc12`, which survival is on record?
The survival was 49%.

How did the survival turn out when `O=C(CSc1nc2ccccc2o1)Nc1ccc(S(=O)(=O)NC2CCCC2)cc1` was run?
Its survival is 66%.

For `CCN(CC)S(=O)(=O)c1ccc2oc(C(=O)Nc3ccc(Br)cc3F)c(C)c2c1`, which survival is on record?
The survival was 69%.

For `O=C(CSc1oc(-c2cccs2)nc1S(=O)(=O)c1ccccc1)Nc1ccc(F)cc1`, which survival is on record?
Its survival is 55%.

Which survival does the source give for `COc1cc(-c2ccno2)ccc1S(=O)(=O)N1CCN(c2ccccc2)CC1` here?
Its survival is 72%.

Which survival does the source give for `O=C(Nc1ccc(S(=O)(=O)N2CCCCC2)cc1)C1CCCCC1` here?
Its survival is 97%.

For `O=C(Nc1ccc(S(=O)(=O)N2CCC(c3nc4ccccc4s3)CC2)cc1)c1ccccc1`, which survival is on record?
The survival was 104%.

`CC(=O)N1CCc2cc(Br)cc(S(=O)(=O)N3CCC(C(=O)Nc4cccc(C)c4C)CC3)c21` was tested. Which survival did it give?
The survival was 75% (active).

How did the survival turn out when `O=c1c2c(nc3n1CCCS3)-c1ccccc1CC21CCCC1` was run?
The survival was 73%.

`CCc1ccc(NC(=O)c2sc3nc(C)cc(C)c3c2NC(=O)c2ccccc2OC)cc1` was tested. Which survival did it give?
Its survival is 69%.

`O=C(Cc1cccs1)Nc1ccccc1` was tested. Which survival did it give?
Its survival is 70%.

With `Cc1cc2nc(-c3ccc(NC(=O)c4cc5ccccc5o4)cc3)oc2cc1C` as the compound, how does the survival read?
Its survival is 51%.

How did the survival turn out when `Cc1cc(C)cc(N(C)S(=O)(=O)c2nnc(NC(=O)COc3ccc(C)c(C)c3)s2)c1` was run?
The survival was 30% (active).

Which survival does the source give for `CCOC(=O)/C(C)=C1\NC(C)(C)Cc2ccccc21` here?
The survival was 92%.

`COc1ccc(-n2nnnc2C2CCN(S(=O)(=O)c3ccc(C)cc3)CC2)cc1` was tested. Which survival did it give?
The survival was 99%.

`COc1ccc2oc(=O)c(C(=O)NCCc3c(C)[nH]c4ccc(F)cc34)cc2c1` was tested. Which survival did it give?
Its survival is 46%.

Which survival does the source give for `COc1ccc(CCNc2nc(-c3ccc(Cl)cc3)cc(C(F)(F)F)n2)cc1OC` here?
The survival was 8% (active).

For `CCCCOc1cccc(C2c3c(-c4cc(C)ccc4O)n[nH]c3C(=O)N2CCOC)c1` (centres undefined), which survival is on record?
Its survival is 10% (active).

For `Cc1ccc(Cl)cc1N1CCN(C(=O)CCSCc2ccccc2F)CC1`, which survival is on record?
Its survival is 89%.

Which survival does the source give for `Cc1ccc(S(=O)(=O)c2cnc(SCC(=O)Nc3cc(C)cc(C)c3)nc2N)cc1` here?
The survival was 102%.

For `CCCCN(C)C(=O)C1CCCN(c2ncnc3onc(C)c23)C1` (centres undefined), which survival is on record?
The survival was 113%.

`Cn1c(=O)c(=O)n(C)c2cc(N3CCOCC3)c(NS(=O)(=O)c3ccc(Cl)cc3)cc21` was tested. Which survival did it give?
Its survival is -1% (active).

`O=C(CSc1nc(-c2ccc(F)cc2)cc(C(F)(F)F)n1)NCc1ccccc1` was tested. Which survival did it give?
Its survival is 62%.

For `CCOc1ccc(NC(=O)C2CCCN(S(=O)(=O)c3ccc(Br)s3)C2)cc1` (centres undefined), which survival is on record?
The survival was 101%.

How did the survival turn out when `Cc1ccc(OCC(=O)Nc2cccc(C(=O)OCc3cc(=O)n4c(C)csc4n3)c2)cc1` was run?
The survival was 89%.

Which survival does the source give for `CCSc1nc2ccccc2c(OCc2cc(C(=O)OC)ccc2OC)c1C(=O)OC` here?
The survival was -12% (active).

`Cc1ccc2c(CNCc3cccs3)c(C(=O)O)n(Cc3ccc(F)cc3)c2c1` was tested. Which survival did it give?
Its survival is 82%.

With `CC(C)(C)OC(=O)N1CCC(c2c(C(=O)NCc3ccc(F)cc3)cnn2-c2ccc(F)cc2)CC1` as the compound, how does the survival read?
The survival was -5% (active).

With `CC(C)c1ccc(CN(Cc2ccco2)c2cnc(S(C)(=O)=O)nc2C(=O)Nc2ccc(F)cc2)cc1` as the compound, how does the survival read?
The survival was 49%.

How did the survival turn out when `O=C(NCC(c1cccnc1)N1CCc2ccccc21)c1ccccc1Br` (centres undefined) was run?
Its survival is 56%.

For `O=C(c1ccc2c(c1)CCN2S(=O)(=O)c1ccccc1)N1CCN(c2cccc(Cl)c2)CC1`, which survival is on record?
The survival was 45%.

For `CCOC(=O)c1c(NC(=O)c2ccc(S(=O)(=O)N(C)C)cc2)sc2c1CCN(C)C2`, which survival is on record?
Its survival is 75%.

For `CC(C)CCOc1ccc(Oc2nc(N(C)C)nc(N(C)C)n2)nn1`, which survival is on record?
Its survival is 62%.

How did the survival turn out when `O=C1CN(C(=O)c2c(F)cccc2Cl)C(c2ccc(F)cc2)c2cc(Br)ccc2N1` (centres undefined) was run?
Its survival is 42% (active).

Which survival does the source give for `Cc1ccc(CNC(=O)CSc2nc(=O)[nH]c3c2CCCC3)cc1` here?
Its survival is 76%.

Which survival does the source give for `COc1ccccc1-n1nc(-c2ccccc2)c2cnc3cc(C(F)(F)F)ccc3c21` here?
Its survival is 81%.

Which survival does the source give for `Cc1ccc(-n2ncc(C(=O)NCCN3CCN(C)CC3)c2C2CCN(C(=O)OC(C)(C)C)CC2)c(C)c1` here?
Its survival is 92%.

Which survival does the source give for `O=C(Nc1cccc(F)c1)/C(=C\c1cccs1)NC(=O)c1cccs1` here?
The survival was 79%.

Which survival does the source give for `COc1cc(C(CC(=O)Nc2ncccc2C)N2Cc3ccccc3C2=O)cc(OC)c1OC` (centres undefined) here?
Its survival is 79%.

Which survival does the source give for `O=C(NC1CCN(Cc2nnnn2Cc2ccc3c(c2)OCO3)CC1)c1ccccc1F` here?
The survival was 91%.

For `COc1ccccc1NC(=O)Cn1c(=O)n(Cc2ccccc2)c(=O)c2ccccc21`, which survival is on record?
The survival was 75%.

With `Cc1ccc(-n2nc3ccc(NC(=O)c4oc5ccc(C)cc5c4C)cc3n2)cc1` as the compound, how does the survival read?
The survival was 38% (active).

Which survival does the source give for `CSc1ccc(CNC(=O)CCn2ccc3cc(S(=O)(=O)N4CCC(C)CC4)ccc32)cc1` here?
The survival was 88%.

Which survival does the source give for `Cc1ccc2nc(CSc3nnc(NC(=O)COc4ccccc4F)s3)cc(=O)n2c1` here?
Its survival is 70%.

For `O=C(NCCS(=O)(=O)N1CCN(c2ccccc2F)CC1)C1CC(=O)N(c2ccc(F)cc2)C1` (centres undefined), which survival is on record?
The survival was 90%.

With `O=C(NCCc1csc2nc(-c3ccccc3F)nn12)C(=O)Nc1cc(F)ccc1F` as the compound, how does the survival read?
The survival was 79%.

For `CCOC(=O)c1[nH]c2ccccc2c1NC(=O)c1ccccc1F`, which survival is on record?
Its survival is 53%.

With `Cc1ccc(-c2nc3ccc(Cl)cn3c2Nc2ccccc2C)s1` as the compound, how does the survival read?
The survival was 107%.

How did the survival turn out when `CCOc1ccc(-c2nnc(SCC(=O)Nc3cccc(OC)c3)nc2-c2ccc(OCC)cc2)cc1` was run?
Its survival is 0% (active).

`O=C(NC1CCCCC1)C(c1cccs1)N(Cc1ccco1)C(=O)C1COc2ccccc2O1` (centres undefined) was tested. Which survival did it give?
The survival was 96%.

With `CCc1ccc(-n2nc3cc(C)c(NC(=O)c4ccccc4C)cc3n2)cc1` as the compound, how does the survival read?
Its survival is 89%.

Which survival does the source give for `CCOc1ccc(NC(=O)c2c(NC(=O)c3ccco3)sc3c2CCC(C(C)(C)C)C3)cc1` (centres undefined) here?
Its survival is 68%.

Which survival does the source give for `Cc1ccc(CCNC(=O)C2CCCN(c3nnc(C)c4c(C)n(-c5ccccc5)nc34)C2)cc1` (centres undefined) here?
Its survival is 80%.

For `CCC(=O)N1CCc2cc(S(=O)(=O)CCC(=O)N3CCN(c4cccc(C)c4)C(C)C3)ccc21` (centres undefined), which survival is on record?
Its survival is 76%.

`Cc1nn(-c2ccccc2)c2sc(C(=O)Nc3ccc(Cl)cc3Cl)cc12` was tested. Which survival did it give?
Its survival is 71%.

With `CCOc1ccc(-n2c(-c3ccc(OC)cc3)cc3c2CC(C)(C)CC3=O)cc1` as the compound, how does the survival read?
Its survival is 15% (active).

With `CC1CCc2c(sc(NC(=O)C3c4ccccc4Oc4ccccc43)c2C(=O)OC(C)C)C1` (centres undefined) as the compound, how does the survival read?
Its survival is 47% (active).

For `O=C(O)C1CCCCC1C(=O)Nc1cccc(C(=O)N2CCCCC2)c1` (centres undefined), which survival is on record?
Its survival is 101%.

For `Cc1sc(NC(=O)COc2ccc(C(C)(C)C)cc2)c(C(=O)OC(C)C)c1C`, which survival is on record?
The survival was 10% (active).

Which survival does the source give for `Nc1nc(CC(=O)NN=C2CCCCCC2)cs1` here?
The survival was 65%.

For `Cc1oc(CSCCSCc2cc(C(=O)O)c(C)o2)cc1C(=O)O`, which survival is on record?
Its survival is 94%.

How did the survival turn out when `COc1ccc(Cl)cc1NC(=O)CN1C(=O)C(C)(C)c2cc(S(=O)(=O)N3CCCCC3)ccc21` was run?
The survival was 70%.

`COc1ccc2c(CNC3CCC(C)CC3)c(C(=O)O)n(Cc3ccc(F)cc3)c2c1` (centres undefined) was tested. Which survival did it give?
The survival was 70%.

With `COc1ccc(-c2noc(C3CC(=O)N(c4ccc5c(c4)OCCO5)C3)n2)c(OC)c1` (centres undefined) as the compound, how does the survival read?
Its survival is 98%.

Which survival does the source give for `N#C/C(=C\c1cn(Cc2ccc(C#N)cc2)c2ccccc12)C(=O)NCc1ccco1` here?
Its survival is 67%.

`Cn1c(=O)c2c(c3ccccc31)OC(=O)CC2c1cccc(F)c1` (centres undefined) was tested. Which survival did it give?
The survival was 59%.

With `Cc1ccc(C)c(NC(=O)Cn2c(=O)n(CCC(C)C)c(=O)c3cccnc32)c1` as the compound, how does the survival read?
Its survival is 76%.

How did the survival turn out when `Cc1ccccc1NC(=O)C(=O)NCC1(c2ccccc2)CCCC1` was run?
The survival was 73%.

`CC(=O)Nc1cccc(NC(=O)CSc2ccc(-c3sc(-c4ccccc4)nc3C)nn2)c1` was tested. Which survival did it give?
The survival was -14% (active).

With `CCCN1CCN(C(=O)Cn2c(-c3cccs3)cc3ccccc32)CC1` as the compound, how does the survival read?
The survival was 95%.

How did the survival turn out when `CSc1nc(NC(N)=S)nc(NC(C)C)n1` was run?
Its survival is 76%.

Which survival does the source give for `COc1ccccc1NC(=O)Cn1c(=O)n(-c2ccc(C)cc2)c(=O)c2ccc(C(=O)NCc3ccco3)cc21` here?
The survival was 79%.

`Cc1cccc(Cn2c(=O)n(Cc3ccc4c(c3)OCO4)c(=O)c3oc4ccccc4c32)c1` was tested. Which survival did it give?
Its survival is 77%.

`COc1ccc(CNC(=O)C2=C(C)C(=O)OC23CCCCC3)cc1` was tested. Which survival did it give?
Its survival is 82%.

How did the survival turn out when `Cc1ccc(C)c(N2CCN(CCCNC(=O)c3ccc4nc(N5CCC(C)CC5)sc4c3)CC2)c1` was run?
The survival was 4% (active).

For `CN1CCN(c2ncc3c(n2)CCN(Cc2ccccc2Cl)C3)CC1`, which survival is on record?
Its survival is 79%.

Which survival does the source give for `COc1ccccc1CNS(=O)(=O)c1ccc2c(c1)CC(C)N2C(C)=O` (centres undefined) here?
Its survival is 71%.

Which survival does the source give for `O=C1C2C(C(=O)N1CCO)C1C=CC2C12CC2` (centres undefined) here?
Its survival is 100%.

Which survival does the source give for `CCOc1ccccc1NC(=O)CN(c1cc(C)cc(C)c1)S(=O)(=O)c1c(C)nn(C)c1C` here?
The survival was 89%.

`Cc1cccc(C2CC(=O)Nc3cc4c(cc32)OCO4)c1` (centres undefined) was tested. Which survival did it give?
The survival was 77%.

How did the survival turn out when `CSc1ncc(Cl)c(C(=O)N(Cc2ccc(N(C)C)cc2)Cc2ccco2)n1` was run?
Its survival is 80%.

For `CC(=O)Nc1nonc1-c1nnc(SCc2ccccc2C)n1C`, which survival is on record?
The survival was 42% (active).

`CCc1ccc(CN(C(=O)Nc2cccc(Cl)c2)c2ccccn2)cc1` was tested. Which survival did it give?
Its survival is 94%.

Reference: PubChem BioAssay AID463173 (ICCB-Longwood Screening Facility, Harvard Medical School, 2010)
